This passage reports potentiation results from PubChem BioAssay AID624464 (National Center for Advancing Translational Sciences (NCATS), 2012).

Each structure is given as a SMILES string. The campaign covered roughly 360,000 compounds. About 810 (0.23%) were called active. Cut-off read from the data, not from the text of the source: active = potentiation above about 50%; inconclusive = mostly about 30% to 49%; inactive = weaker than that. The entries come from a sample that favours actives as a whole.

The target in the assay is D(2) dopamine receptor (Homo sapiens) (UniProt P14416). Nature of the assay: Beta-Arrestin HTS for Positive Allosteric Modulators of the Human D2 Dopamine Receptor: Potentiators. The settings on record: DiscoveRx D2 beta-arrestin cells, luminescence, 90 min; hits give high values; 100% = 57 uM dopamine signal. In short, it runs like this: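 PathHunter beta-arrestin assay in DiscoveRx D2 cells. Compounds were added with an EC20 of dopamine (50 nM final) for 90 min at 37 deg C. Luminescence was read 1 h after detection reagent, with 57 uM dopamine as the EC100 control.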
Chain of D(2) dopamine receptor (Homo sapiens) (P14416 whole entry, looked up): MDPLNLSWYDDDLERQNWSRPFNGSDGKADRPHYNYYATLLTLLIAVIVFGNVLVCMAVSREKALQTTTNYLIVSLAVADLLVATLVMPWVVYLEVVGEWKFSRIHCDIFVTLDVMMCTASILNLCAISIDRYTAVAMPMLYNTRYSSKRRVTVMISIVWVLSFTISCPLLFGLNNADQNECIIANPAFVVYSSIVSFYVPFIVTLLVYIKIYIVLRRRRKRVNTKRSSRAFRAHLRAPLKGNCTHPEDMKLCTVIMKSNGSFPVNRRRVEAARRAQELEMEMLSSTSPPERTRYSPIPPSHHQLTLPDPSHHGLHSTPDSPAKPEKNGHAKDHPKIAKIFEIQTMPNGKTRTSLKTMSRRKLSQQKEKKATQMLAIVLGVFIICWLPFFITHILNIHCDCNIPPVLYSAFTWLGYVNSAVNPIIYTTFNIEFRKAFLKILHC
Turning to `CCOC(=O)CSc1nnc(NC(=O)C2CC(=O)N(c3ccc(F)cc3)C2)s1` (stereo not drawn), the potentiation was -2.95% (inactive).
As for `CCOc1ccc(CCNC(=O)CCc2nnc3ccc(N4CCCC4)nn23)cc1OCC`, the potentiation was 2.77% (inactive).
Turning to `O=C(O)c1ccc(NN=CC2=C(N3CCOCC3)/C(=C/c3ccccc3)CC2)cc1`, the potentiation is 77.1% (active).
With `O=C(CCC(=O)N1CCN(S(=O)(=O)c2ccc(Cl)cc2)CC1)NCc1cccc(C(F)(F)F)c1`, the potentiation is -1.2% (inactive).
Turning to `O=C(N/N=C/c1ccc([N+](=O)[O-])cc1)c1c[nH]c2ccccc12`, the potentiation was 64.1% (active).
In the case of `COc1cccc(NC(=O)C2(C)CCN2Cc2ccccc2Cl)c1` (stereo not drawn), the potentiation was -7.17% (inactive).
For `COC(=O)c1cccnc1NC(=S)NC(C)C`, the potentiation is 2.31% (inactive).
In the case of `CC(C)Nc1nnc(SC(C)C(=O)N(C)C2CCCCC2)s1` (stereo not drawn), the potentiation was -2.23% (inactive).
Consider `Cn1ncc2c(N3CCCCC3)nc(NCCCO)nc21`, for which the potentiation is -3.76% (inactive).
With `COc1ccc(N(C(=O)c2cccnc2)S(=O)(=O)c2ccc(OC)c(OC)c2)cc1`, the potentiation is 0.917% (inactive).
Consider `Cc1ccc2cccc(OCCCOc3ccccc3CO)c2n1`, for which the potentiation was -2.17% (inactive).
For `CC(C)S(=O)(=O)c1csc(NC(=O)Nc2ccc(Cl)cc2)c1Cl`, the potentiation is -6.65% (inactive).
For `NC(=O)c1cc(S(=O)(=O)N2CCCC2)ccc1OCc1ccc(F)cc1`, the potentiation was -13.4% (inactive).
In the case of `CC1=NN(c2ccc(Cl)c(C(=O)O)c2)C(=O)/C1=C/c1ccc(-c2ccccc2[N+](=O)[O-])o1`, the potentiation is -7.86% (inactive).
For the compound `O=C(c1cccnc1)N(Cc1ccccc1)C(=O)c1cccnc1`, the potentiation was -3.67% (inactive).
Consider `O=C(C/C(=N\NC(=O)c1ccccc1Br)C(F)(F)F)c1cccs1`, for which the potentiation was -15% (inactive).
The same measure for `C[C@H]1CN([C@@H](C)CO)C(=O)c2cc(-c3cccc(F)c3)cnc2O[C@@H]1CN(C)S(C)(=O)=O`: 7.41% (inactive).
Then `COC(=O)CSc1ccc2nnc(CCNS(=O)(=O)c3ccc(C)cc3)n2n1`, with 71.3% (active).
The same measure for `N#Cc1ccc(COC(=O)Cn2nnc(-c3ccccc3)n2)cc1`: -0.341% (inactive); for `COc1cccc(N2CC(C(=O)NCc3n[nH]c(=O)c4ccccc34)CC2=O)c1` (stereo not drawn): -3.09% (inactive).
With `COc1ccc(CN2C(CC(=O)Nc3cccnc3)c3ccc(C(F)(F)F)cc3S2(=O)=O)cc1` (stereo not drawn), the potentiation is -5.81% (inactive).
On to `CC(=O)CC[C@@H](C)O[C@@H]1OC(C)[C@H](O)CC1O` (stereo partly drawn), for which the potentiation was -9.1% (inactive).
Take `CCC(C)NC(=O)C1CCCN(C(=O)NC2CCCCC2)C1` (stereo not drawn): the potentiation was 2.71% (inactive).
